{"source": "the supplement of paper PMC8387472", "data": [{"compound": "O=C(c1cccc(Cl)c1F)N1CCN(Cc2cccc(Nc3nccs3)n2)CC1", "experiment": "fraction of microhomology deletions among edited reads; higher = more MH deletions", "conditions": "mESC; 2uM; 72 h treatment, harvest day 5", "values": [{"target": "32.0 (DMSO control at this site: 1-bp insertion 0.03, MH deletion 0.85, edited 0.898) AGAAGTCCAGGATCAGGGGGACTGGGGTCGGGAGGGTGGGGCAGGAAGGAAGCCAGAATCA", "fraction of microhomology deletions among edited reads": 0.926}, {"target": "26.0 (DMSO control at this site: 1-bp insertion 0.518, MH deletion 0.262, edited 0.026) AGGGCGCGCCCCACGCACTCTGCGGCAAGTCCCTCTGCGGCAAGTCCTCGGCCCGGAAGAC", "fraction of microhomology deletions among edited reads": 0.275}, {"target": "34.0 (DMSO control at this site: 1-bp insertion 0.184, MH deletion 0.385, edited 0.103) ATTATAGGACCCTGAGGGAGCAGAGATGTGGGAATGGGGGCCGAGCCAATTGTGATGTAAG", "fraction of microhomology deletions among edited reads": 0.39}, {"target": "18.0 (DMSO control at this site: 1-bp insertion 0.114, MH deletion 0.789, edited 0.094) GCGCAAGTGCATAAGTTTTTCTTAAGGCGTGCCTTTAAGGCGTGCCTTTGTCGGTCCTGGA", "fraction of microhomology deletions among edited reads": 0.777}, {"target": "41.0 (DMSO control at this site: 1-bp insertion 0.022, MH deletion 0.754, edited 0.115) AAAGAGACAGCAGGTATGAATCCATCTTCCTGACCCTTGGGACCAGCCGGGGCAGTGAAGC", "fraction of microhomology deletions among edited reads": 0.694}, {"target": "47.0 (DMSO control at this site: 1-bp insertion 0.095, MH deletion 0.585, edited 0.118) GAGTGGTCCCGAGCCAGGAACTGTGTGTGTTGCAGGGGGGCAGTAACTCCCCAACTCCCTC", "fraction of microhomology deletions among edited reads": 0.453}, {"target": "35.0 (DMSO control at this site: 1-bp insertion 0.01, MH deletion 0.72, edited 0.098) CCACTTTTAGAGAGGGTGAAAATCATCAGTTATCATCAGGGCAACAAATTGCTTTCTCCTA", "fraction of microhomology deletions among edited reads": 0.679}, {"target": "16.0 (DMSO control at this site: 1-bp insertion 0.172, MH deletion 0.29, edited 0.05) CGGACTGCACACATGGGTAGGATCGTGCACGCGAGGTAGGATCGTGCACGCGAAGTTATTC", "fraction of microhomology deletions among edited reads": 0.256}, {"target": "19.0 (DMSO control at this site: 1-bp insertion 0.121, MH deletion 0.101, edited 0.057) TCTGCAGGGGTCGGAACCCGGGGGCTAGGGCTATCCCGGGGGCTAGGGCTATTAGCGAACC", "fraction of microhomology deletions among edited reads": 0.177}, {"target": "22.0 (DMSO control at this site: 1-bp insertion 0.573, MH deletion 0.229, edited 0.045) CTGATGGTTGAAGGATTTAGCCGGGGTCCTAGACGCCGGGGTCCTAGACGAAAGGGCCACG", "fraction of microhomology deletions among edited reads": 0.0524}, {"target": "38.0 (DMSO control at this site: 1-bp insertion 0.063, MH deletion 0.487, edited 0.17) GGGCTGGGTGCTAAAATGAGGAGCTCCAAGAAGACTGAGGTGAACCTGGAGGCCCCTGAGC", "fraction of microhomology deletions among edited reads": 0.439}, {"target": "5.0 (DMSO control at this site: 1-bp insertion 0.214, MH deletion 0.567, edited 0.105) CGCTGACCCGAGACCTACGCGAACCGAAATCGGCGACCGGTGCGCAAGCAGGGCTGGCGTC", "fraction of microhomology deletions among edited reads": 0.537}, {"target": "1.0 (DMSO control at this site: 1-bp insertion 0.521, MH deletion 0.323, edited 0.141) GTGTCACAGTGCACGAGTGACGGGATAATGTGCTGACAGGTAATTGATAGGCTTCCAACTT", "fraction of microhomology deletions among edited reads": 0.209}, {"target": "0.0 (DMSO control at this site: 1-bp insertion 0.463, MH deletion 0.339, edited 0.14) AGGATTACCGAGACCTACGCGAACCGAAATCGCTGTCCGGTGCGCAAGCAGGGCTGGCGTC", "fraction of microhomology deletions among edited reads": 0.201}, {"target": "3.0 (DMSO control at this site: 1-bp insertion 0.109, MH deletion 0.149, edited 0.09) TGCTAGCGCCCCCACAAAGCGGACCAGCCAGCACTATAGGGAATAAGGCCAACTTGCACCC", "fraction of microhomology deletions among edited reads": 0.193}, {"target": "7.0 (DMSO control at this site: 1-bp insertion 0.128, MH deletion 0.374, edited 0.098) TACTCAACCGAGACCTACGCGAACCGAAATCGTATGCCGGTGCGCAAGCAGGGCTGGCGTC", "fraction of microhomology deletions among edited reads": 0.394}, {"target": "39.0 (DMSO control at this site: 1-bp insertion 0.328, MH deletion 0.371, edited 0.204) CTGCACAGTCACTTAGGATAGGAGAAGATGATGTATAGGGTTTAGTGGGAGATGTTGCAAG", "fraction of microhomology deletions among edited reads": 0.32}, {"target": "25.0 (DMSO control at this site: 1-bp insertion 0.017, MH deletion 0.774, edited 0.143) GGGCCTGAATGGTGTGGACATCTACTCGCTGGTGAGCTGGTGACTGAAAACATTCAGTGGC", "fraction of microhomology deletions among edited reads": 0.769}, {"target": "40.0 (DMSO control at this site: 1-bp insertion 0.072, MH deletion 0.192, edited 0.189) GCGAATCAACTGTTCAACAACAGCAGCAGCCACCTGGAGGACTACAGTGGCCTGTCCGTGT", "fraction of microhomology deletions among edited reads": 0.137}, {"target": "42.0 (DMSO control at this site: 1-bp insertion 0.145, MH deletion 0.655, edited 0.132) GGGCTAAACCTATGAGCACAGTAGAACTAAGGGTGGGTGGTGTAGCTAAAGAACTTGACCA", "fraction of microhomology deletions among edited reads": 0.62}, {"target": "28.0 (DMSO control at this site: 1-bp insertion 0.035, MH deletion 0.77, edited 0.142) TGGTTCTTCCTTTGTAGAGAGTGTTCATCTGGGAATCTGGGACTTGGATGAGACAATCATT", "fraction of microhomology deletions among edited reads": 0.76}, {"target": "2.0 (DMSO control at this site: 1-bp insertion 0.364, MH deletion 0.356, edited 0.125) GGTGCCCCCGAGACCTACGCGAACCGAAATCGATGTCCGGTGCGCAAGCAGGGCTGGCGTC", "fraction of microhomology deletions among edited reads": 0.256}, {"target": "4.0 (DMSO control at this site: 1-bp insertion 0.146, MH deletion 0.523, edited 0.125) ACGCCTTAGTGCACGAGTGACGGGATAATGTGGTCTCAGGTAATTGATAGGCTTCCAACTT", "fraction of microhomology deletions among edited reads": 0.475}, {"target": "31.0 (DMSO control at this site: 1-bp insertion 0.315, MH deletion 0.329, edited 0.026) ACCTCCACAGGCTGGGTGGCCCGGAGGCTGGGCGGCCCGGAGGCTGGGCTGGGCGAGTATC", "fraction of microhomology deletions among edited reads": 0.391}, {"target": "29.0 (DMSO control at this site: 1-bp insertion 0.084, MH deletion 0.745, edited 0.133) TTGATGAACTTCCTCTTCTTCTCATGTCTCCGGTCTCCGGTAGGCCACGTGCATGGCCACT", "fraction of microhomology deletions among edited reads": 0.662}, {"target": "17.0 (DMSO control at this site: 1-bp insertion 0.112, MH deletion 0.348, edited 0.058) CCATAGCGCGATAAATATGACGGCTCATCCTGTATGACGGCTCATCCTGTATCAACTGTCC", "fraction of microhomology deletions among edited reads": 0.409}, {"target": "45.0 (DMSO control at this site: 1-bp insertion 0.017, MH deletion 0.666, edited 0.101) TTACACAGCATGAACTGCTAGGTGATGATGTCAGATTCGGTTTTACTAACTTCTCCAAAAA", "fraction of microhomology deletions among edited reads": 0.598}, {"target": "30.0 (DMSO control at this site: 1-bp insertion 0.074, MH deletion 0.67, edited 0.142) GAGCTGGCATGAGTATTTGTGCCACATGGCTCCCACATGGCTCCACATGCAAGTTTGAAAC", "fraction of microhomology deletions among edited reads": 0.638}, {"target": "44.0 (DMSO control at this site: 1-bp insertion 0.181, MH deletion 0.512, edited 0.123) ACACATACCTTCTTCGAGGCAGCCAGCATGATGAGACAGGTCTCCCACAAACACATCGTGT", "fraction of microhomology deletions among edited reads": 0.486}, {"target": "20.0 (DMSO control at this site: 1-bp insertion 0.349, MH deletion 0.138, edited 0.084) TACAGGTGTAGACTGGTTACGTGGCTGCGGAATTGACTGGTTACGTGGCTGCGGAATTTTG", "fraction of microhomology deletions among edited reads": 0.125}, {"target": "43.0 (DMSO control at this site: 1-bp insertion 0.134, MH deletion 0.714, edited 0.104) AGTTTAACTTACTCCGGCCAAAAAAGAACTGCACCTCTGGAGCGGGTTAGTGGTGGTGGTA", "fraction of microhomology deletions among edited reads": 0.686}, {"target": "23.0 AGAACAAAGCGCTCATATAACGATATGGGGGGTTATGGGGGGTTGAATTGCTTCAGCACGA", "fraction of microhomology deletions among edited reads": 0.856}, {"target": "33.0 (DMSO control at this site: 1-bp insertion 0.008, MH deletion 0.771, edited 0.112) CATTAAGAGCAGCTGCCGGCCCCCAAGTGGACAGAGCTGGCCCTGCTGATTCAACAGTGCA", "fraction of microhomology deletions among edited reads": 0.688}]}]}
